AHR act – activates the human aryl hydrocarbon receptor | P35869 | AHR-responsive luciferase reporter cells, luminescence | activation, % at 5 µM | 320,000 tested, 2.5% active | AID 2796; in the data active = activation above about 47%;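 also: 0% = vehicle wells and 100% = reference agonist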
Target sequence (P35869 whole entry, looked up): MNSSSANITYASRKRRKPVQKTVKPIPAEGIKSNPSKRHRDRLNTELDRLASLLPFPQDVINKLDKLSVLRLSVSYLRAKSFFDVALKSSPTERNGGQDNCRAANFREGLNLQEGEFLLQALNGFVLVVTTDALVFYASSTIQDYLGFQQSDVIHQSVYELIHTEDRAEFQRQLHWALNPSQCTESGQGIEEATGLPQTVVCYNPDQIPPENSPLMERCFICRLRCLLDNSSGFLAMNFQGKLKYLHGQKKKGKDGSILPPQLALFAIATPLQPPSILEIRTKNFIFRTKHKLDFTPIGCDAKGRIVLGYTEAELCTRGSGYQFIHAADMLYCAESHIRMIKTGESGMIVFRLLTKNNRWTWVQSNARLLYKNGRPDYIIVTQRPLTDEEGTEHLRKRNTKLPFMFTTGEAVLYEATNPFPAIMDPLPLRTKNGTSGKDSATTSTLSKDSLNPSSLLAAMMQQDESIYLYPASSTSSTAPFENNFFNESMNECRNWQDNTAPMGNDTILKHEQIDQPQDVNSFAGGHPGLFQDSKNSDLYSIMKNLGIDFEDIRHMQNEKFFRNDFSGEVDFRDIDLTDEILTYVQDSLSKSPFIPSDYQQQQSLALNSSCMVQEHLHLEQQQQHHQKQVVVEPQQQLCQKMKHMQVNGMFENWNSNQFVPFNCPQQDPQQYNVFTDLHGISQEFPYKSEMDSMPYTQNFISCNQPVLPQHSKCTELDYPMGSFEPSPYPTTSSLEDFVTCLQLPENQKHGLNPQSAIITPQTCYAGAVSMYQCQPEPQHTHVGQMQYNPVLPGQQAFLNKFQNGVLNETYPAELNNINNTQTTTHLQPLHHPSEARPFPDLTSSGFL
HSF-1 act – increases HSF-1 driven luciferase reporter signal. NIH3T3-HGL HSF-1 luciferase reporter, MG132, 8 h; 100% = twice DMSO control signal. activation, % at 9 µM. 300,000 tested, 1.7% active. AID 504408;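 active = mean replicate activation of at least 50% with a set share of replicates each reaching 50%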;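 also: 0% = median of the neutral control wells and 100% = twice that signal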
GAA850 FXN act – frataxin GAA850 promoter activation | HEK293 lucGAA850 FXN promoter luciferase reporter, 24 h; percent of 10 µM SAHA response | activation, % at 6 µM | 360,000 tested, 0.56% active;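 active = activation above the average of all compounds screened plus 3 SD, cutoff fixed separately per campaign, cut at about 7.5% in these data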;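 also: 0% = DMSO wells and 100% = 10 µM SAHA wells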
HSF1 inh – HSF1 inhibition; 300,000 tested, 0.77% active; NIH3T3-HGL HSE-luciferase, MG132-induced, luminescence 8 h; stronger effect = lower value; activity change, negative = inhibition, % at 7.5 µM (by protocol); AID 2098;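 active = more than half of replicate wells show activity change below -50%, luminescence cut by over half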;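 also: luciferase reports HSF-1 transcriptional activity via heat shock element; 0% = median of DMSO wells and -100% = zero luminescence signal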
* = called active by the depositor; nt = no result shown. The list is not random: actives were taken first. Their share in the collection is about 4.6%.

SMILES	AHR act	HSF-1 act	GAA850 FXN act	HSF1 inh
Cc1cc(C)cc(-n2c3nc4ccccc4nc3c3c(=O)n(Cc4ccco4)cnc32)c1	4	119*	-1	85
O=C(Cc1nc2ccccc2[nH]1)c1ccc(Cl)cc1	20	43	1	4
Cc1ccc(C#N)c(SCc2nnc(-c3ccc(Cl)cc3)o2)n1	-8	-86	-18	-84*
O=C(/C=C\c1ccco1)NC(=S)Nc1ccccc1O	30	16	4	5
COc1ccc(-c2cc(C(F)(F)F)c3c(N)c(C(=O)NCCSC)sc3n2)cc1	62*	2	3	-3
CCC(C)[C@@H](N)C(=O)N/N=C/c1cccc2nccnc12 (some centres undefined)	70*	-4	nt	-3
CC(C)[C@@H](N)C(=O)NCC1CCC(C(=O)N[C@@H](Cc2ccccc2)C(=O)O)CC1 (some centres undefined)	-1	8	2	-4
Clc1ccc(-c2nnc3sc(-c4ccc(Br)o4)nn23)c(Cl)c1	42	7	1	-4
CCN1C(=O)[C@H]2[C@H]3CN=C(SCc4ccc(C(=O)OC)cc4)N3[C@@](CC)(C(=O)OC)[C@H]2C1=O	nt	nt	1	nt
Nc1ccccc1N1C(=O)c2cccc3cccc(c23)C1=O	67*	22	3	2
Cc1c(C(=O)Nc2nnc(C3CC3)s2)oc2c(Cl)cccc12	31	-6	3	-3
CCOC(=O)N1CCC2(CC1)C(C#N)=C(N)Oc1c2sc2nc(C)cc(C)c12	11	9	-2	5
O=C1/C(=C/c2ccc(O)c(O)c2)SC(=S)N1Nc1ccccc1	nt	27	7.8*	7
COc1cc(NC(=O)c2cc3ccccc3cc2OC)ccc1NC(=O)c1cccs1	-8	-58	-6	-58*
CN(C)CCNC(=O)/C(=C/c1ccc(-c2cccc([N+](=O)[O-])c2)o1)NC(=O)c1ccccc1	1	21	-2	-3
Cc1ccc(C(=O)Nc2nc3c(s2)CCCC3)o1	19	60*	1	25
CCOc1ccccc1C(=O)Nc1cc(C)ccc1NC(=O)c1ccco1	68*	-11	-6	-1
CN(C)S(=O)(=O)c1ccc(NC(=O)CN2CCCc3ccccc32)cc1	6	-5	0	3
COc1ccc(-n2cc(C(=O)c3cc(Cl)ccc3O)cc(C#N)c2=O)cc1	1	6	0	0
CCN(CC)S(=O)(=O)c1cccc(C(=O)OCC(=O)NCc2ccccc2OC)c1	-2	-6	1	-8
O=C(Nc1ccccn1)c1csc2c1CCCC2	29	53*	6	43
COc1ccc(OC)c(/C=N/Nc2nncn2/N=C/c2cc(OC)ccc2OC)c1	51*	81*	-5	38
Cc1cc(N)n(-c2nc(-c3cccnc3)nc3ccccc23)n1	61*	-2	-3	2
Cc1ccc(-c2cc(NC(=O)c3ccccc3[N+](=O)[O-])n[nH]2)cc1	45	11	-1	8
Cn1c(C(O)c2ccc(Br)cc2)nc(Cl)c1Cl (centres undefined)	61*	1	1	2
SMILES	AHR act	HSF-1 act	GAA850 FXN act	HSF1 inh
CC(=O)n1c2ccccc2c2nc3ccccc3nc21	40	14	2	2
CC(=O)c1cccc(N=Cc2c(O)c3ccccc3oc2=O)c1	-1	106*	-2	74
N#Cc1nc(COc2cccc(Cl)c2)oc1NCCN1CCOCC1	2	-30	0	-13
O=C1c2ccccc2S(=O)(=O)N1CC1CC(c2ccc(Cl)cc2)=NO1 (centres undefined)	49*	82*	3	66
COC(=O)c1ccc(NC(=O)C(=O)c2c[nH]c3ccccc23)cc1	30	31	2	21
c1ccc2c(-c3ccncc3)c[nH]c2c1	-3	3	-2	-2
Cc1cc(C)c(NC(=O)c2cc(=O)c3ccccc3o2)c(C)c1	0	2	-2	-2
COc1cc(OC)cc(C(=O)Nc2nc3ccccc3[nH]2)c1	39	17	7	8
CCCc1ccc(C(=O)O/N=C(\N)c2ccccn2)cc1	-15	-83	-9	-83*
Cc1cc(C)c(C)c(S(=O)(=O)NCc2ccc(C(=O)N3CCOCC3)cc2)c1C	-5	32	0	-2
Cn1ncc2nnn(-c3ccccc3)c(=O)c21	17	nt	0	nt
CCOC(=O)CCc1c(C)nc2cc(-c3ccc(F)cc3)[nH]n2c1=O	6	3	0	4
O=C(Nc1cccc(Cl)c1)c1ccc2sc([C@@H]3O[C@H](CO)[C@H](O)[C@H](O)[C@H]3O)nc2c1	nt	nt	1	nt
c1cncc(-c2nc(N3CCOCC3)c3ccccc3n2)c1	78*	-17	1	-12
N#Cc1c(Cl)c(Cl)c2nnc(-c3ccc(Br)cc3)n2c1Cl	55*	17	nt	0
